Measurements: PubChem BioAssay (Tox21)
Unmarked numbers belong to inactive results. Inconclusive results are not listed. A call without a number means that no potency is given here. Activity calls are given as the source filed them. Calls follow the shape of the dose curve; as a rule, active = well fitted curve in the direction sought with a large enough effect in the repeat runs; inconclusive = weak or mixed curves; inactive = no such curve, though single readings can be large; an effect the other way counts as inactive or inconclusive.

Key:
[1] = qHTS RealTime-Glo MT Cell Viability Assay in HEK293 cells - 32 hour (AID 1224868); also: top concentration of the series differs between compounds; nearly all actives have a fitted effect of over 50% in size
Procedure, shortened: (§1)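 Viability tracked continuously by luminescence as live cells reduce a prosubstrate for NanoLuc; HEK293 cells preincubated 5 h, compound-treated at 37 C, and read at 0, 8, 16, 24, 32 and 40 h.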

[2] = A CellTox Green Cytotoxicity Assay to monitor cytotoxicity in HEK293 cells - 0 hour (AID 1224869); also: nearly all actives have a fitted effect of over 50% in size
Procedure, shortened: (§2)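 Each value comes from one timepoint of a single continuous run in which HEK293 cells with CellTox Green were exposed to compound for up to 40 h at 37 C, dye fluorescence rising with cell death.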

[3] = qHTS RealTime-Glo MT Cell Viability Assay in HepG2 cells - 40 hour (AID 1224870); also: nearly all actives have a fitted effect of over 50% in size
Procedure, shortened: (§3)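 HepG2 cells mixed with RealTime-Glo MT reagents (NanoLuc plus cell-permeant prosubstrate) were seeded at 600 cells/well, incubated 5 h at 37 C/5% CO2, then pinned with compounds in DMSO; nonlytic luminescence tracked viability during 40 h treatment.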

[4] = A CellTox Green Cytotoxicity Assay to monitor cytotoxicity in HEK293 cells - 40 hour (AID 1224871); also: nearly all actives have a fitted effect of over 45% in size
Procedure, shortened: as §2

[5] = qHTS RealTime-Glo MT Cell Viability Assay in HEK293 cells - 16 hour (AID 1224872); also: top concentration of the series differs between compounds; nearly all actives have a fitted effect of over 50% in size
Procedure, shortened: as §1

[6] = qHTS RealTime-Glo MT Cell Viability Assay in HepG2 cells - 8 hour (AID 1224873); also: nearly all actives have a fitted effect of over 55% in size
Procedure, shortened: as §3

[7] = qHTS RealTime-Glo MT Cell Viability Assay in HEK293 cells - 40 hour (AID 1224874); details: RealTime-Glo luminescence; max response: active compounds read low; also: nearly all actives have a fitted effect of over 50% in size
Procedure, shortened: (§4)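 qHTS format; HEK293 cells with NanoLuc/prosubstrate reagent, 37 C/5% CO2 for 5 h pre-dosing; compounds 23 nL in DMSO; luminescence at each time point reflects viable cells.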

[8] = A CellTox Green Cytotoxicity Assay to monitor cytotoxicity in HEK293 cells - 24 hour (AID 1224875); also: series mostly up to about 77 µM; nearly all actives have a fitted effect of over 45% in size
Procedure, shortened: as §2

[9] = A CellTox Green Cytotoxicity Assay to monitor cytotoxicity in HepG2 cells - 16 hour (AID 1224876); also: nearly all actives have a fitted effect of over 45% in size
Procedure, shortened: (§5)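 Continuous culture of HepG2 cells with a membrane-impermeant DNA dye; rising fluorescence marks dead cells. Compound exposure lasted up to 40 h at 37 C, with reads every 8 h from 0 h.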

[10] = qHTS RealTime-Glo MT Cell Viability Assay in HepG2 cells - 32 hour (AID 1224877); also: nearly all actives have a fitted effect of over 55% in size
Procedure, shortened: (§6)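 Viability was tracked continuously by NanoLuc luminescence from prosubstrate reduced by living HepG2 cells, at successive time points over 40 h of compound exposure. Cells with reagent were preincubated 5 h at 37 °C before compound addition.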

[11] = A CellTox Green Cytotoxicity Assay to monitor cytotoxicity in HepG2 cells - 24 hour (AID 1224878); also: nearly all actives have a fitted effect of over 45% in size; also: potency is read from the fitted curve at half-maximal effect
Procedure, shortened: as §5

[12] = A CellTox Green Cytotoxicity Assay to monitor cytotoxicity in HepG2 cells - 40 hour (AID 1224879); also: nearly all actives have a fitted effect of over 40% in size
Procedure, shortened: as §5

[13] = qHTS RealTime-Glo MT Cell Viability Assay in HEK293 cells - 0 hour (AID 1224880)
Procedure, shortened: as §4

[14] = A CellTox Green Cytotoxicity Assay to monitor cytotoxicity in HEK293 cells - 32 hour (AID 1224881); also: nearly all actives have a fitted effect of over 40% in size
Procedure, shortened: as §2

[15] = A CellTox Green Cytotoxicity Assay to monitor cytotoxicity in HepG2 cells - 32 hour (AID 1224883); also: nearly all actives have a fitted effect of over 50% in size
Procedure, shortened: as §5

[16] = A CellTox Green Cytotoxicity Assay to monitor cytotoxicity in HEK293 cells - 8 hour (AID 1224884); also: nearly all actives have a fitted effect of over 35% in size
Procedure, shortened: as §2

[17] = qHTS RealTime-Glo MT Cell Viability Assay in HepG2 cells - 16 hour (AID 1224885); also: nearly all actives have a fitted effect of over 50% in size
Procedure, shortened: as §6

[18] = A CellTox Green Cytotoxicity Assay to monitor cytotoxicity in HepG2 cells - 0 hour (AID 1224882); also: nearly all actives have a fitted effect of over 35% in size
Procedure, shortened: as §5

[19] = qHTS RealTime-Glo MT Cell Viability Assay in HepG2 cells - 24 hour (AID 1224867); also: nearly all actives have a fitted effect of over 50% in size
Procedure, shortened: as §6

SMILES | Potency [1] | Potency [2] | outcome [3] | Potency [4] | Potency [5] | outcome [6] | max response [7] [%] | Potency [8] | Potency [9] | outcome [10] | Potency [11] | Potency [12] | outcome [13] | Potency [14] | Potency [15] | Potency [16] | outcome [17] | Potency [18] | outcome [19]
NS(=O)(=O)c1cc2c(cc1Cl)NC(C(Cl)Cl)NS2(=O)=O (stereo not given) | inactive | inactive | inactive | inactive | inactive | inactive | 2.25 | inactive | inactive | inactive | inactive | inactive | inactive | inactive | inactive | inactive | inactive | – | –
CC(CC(=O)O)CC(C)(C)C (stereo not given) | inactive | – | inactive | inactive | inactive | inactive | -0.126 | inactive | inactive | inactive | inactive | inactive | inactive | inactive | inactive | inactive | inactive | inactive | –
O=c1cc(O)c(Cl)c[nH]1 | inactive | inactive | inactive | inactive | inactive | inactive | 4.88 | inactive | inactive | inactive | inactive | inactive | inactive | inactive | inactive | inactive | inactive | inactive | –
Cc1oc(=O)oc1CN1CCN(c2cc3c(cc2F)c(=O)c(C(=O)O)c2n3C(C)S2)CC1 (stereo not given) | – | inactive | inactive | inactive | inactive | inactive | 5.9 | – | – | inactive | 0.535 µM (active) | – | inactive | inactive | – | inactive | inactive | inactive | –
CO[Si](CCCS)(OC)OC | – | – | inactive | inactive | inactive | inactive | 0.328 | inactive | inactive | inactive | inactive | inactive | inactive | inactive | inactive | inactive | inactive | inactive | inactive
COC(OC)C(C)c1ccccc1 (stereo not given) | inactive | inactive | inactive | inactive | inactive | inactive | 5.02 | inactive | inactive | inactive | inactive | inactive | inactive | inactive | inactive | – | inactive | – | –
CC(C)c1ccccc1O | – | – | inactive | inactive | inactive | inactive | 12.5 | inactive | inactive | inactive | inactive | inactive | inactive | inactive | inactive | inactive | inactive | inactive | –
CN[C@@H]1[C@H](O)[C@H](NC)[C@H]2O[C@@]3(O)C(=O)C[C@@H](C)O[C@H]3O[C@@H]2[C@H]1O | – | – | inactive | inactive | inactive | inactive | -13.7 | inactive | inactive | inactive | inactive | inactive | inactive | inactive | inactive | inactive | inactive | inactive | –
CCN1CN(CC)CN(CC)C1 | inactive | – | inactive | inactive | inactive | inactive | 4.59 | – | inactive | inactive | inactive | inactive | inactive | inactive | inactive | inactive | inactive | inactive | –
O=C1CC[C@H](C(=O)N2CCCCC2)N1 | – | inactive | – | inactive | inactive | inactive | -2.81 | inactive | inactive | inactive | inactive | inactive | inactive | inactive | inactive | inactive | inactive | inactive | inactive
CCCCCCCC[Si](OCC)(OCC)OCC | – | inactive | inactive | inactive | inactive | inactive | 0.929 | – | inactive | inactive | inactive | inactive | inactive | inactive | inactive | inactive | inactive | inactive | –
CCCCC(CC)C(=O)OC(C)C (stereo not given) | inactive | inactive | inactive | inactive | inactive | inactive | 3.8 | inactive | inactive | inactive | inactive | inactive | inactive | inactive | inactive | inactive | inactive | inactive | –
Nc1ccc(S(=O)(=O)NC(=O)c2ccccc2)cc1 | inactive | inactive | inactive | inactive | inactive | inactive | 2.96 | inactive | inactive | inactive | inactive | inactive | inactive | inactive | inactive | inactive | inactive | inactive | –
Cc1cc(C)cc([N+](=O)[O-])c1 | inactive | inactive | inactive | inactive | inactive | inactive | -13.7 | inactive | inactive | inactive | 55.6 µM (active) | – | inactive | inactive | – | – | inactive | inactive | –
CCCCCCCC/C=C\CCCCCCCC(=O)OC[C@@H](O)[C@H]1OC[C@H](O)[C@H]1O | inactive | – | inactive | inactive | inactive | inactive | 7.57 | inactive | inactive | inactive | inactive | inactive | inactive | inactive | inactive | inactive | inactive | inactive | –
C=CC(C)(O)CC/C=C(\C)CC (stereo not given) | inactive | inactive | inactive | inactive | inactive | inactive | 5.46 | inactive | inactive | inactive | inactive | inactive | inactive | inactive | inactive | inactive | inactive | inactive | –
COCCOCCOCCOC | inactive | inactive | inactive | inactive | inactive | inactive | 2.64 | – | inactive | inactive | inactive | inactive | inactive | inactive | inactive | – | inactive | inactive | –
CCNC(=O)/C=C/c1cccc(Br)c1 | inactive | inactive | inactive | inactive | inactive | inactive | 1.9 | inactive | inactive | inactive | inactive | inactive | inactive | inactive | inactive | inactive | inactive | inactive | –
CCC(=O)c1ccc(O)cc1 | inactive | inactive | – | inactive | inactive | inactive | -7.06 | – | inactive | inactive | inactive | inactive | inactive | inactive | inactive | inactive | inactive | – | –
O=C(O)c1ccccc1C(=O)OCc1ccccc1 | inactive | inactive | inactive | inactive | inactive | inactive | 3.76 | inactive | inactive | inactive | inactive | inactive | inactive | inactive | inactive | inactive | inactive | inactive | –
CC(=O)OC(C(=O)c1ccccc1)c1ccccc1 (stereo not given) | – | – | inactive | inactive | – | inactive | – | – | inactive | inactive | inactive | inactive | inactive | inactive | inactive | inactive | inactive | inactive | inactive
Nc1cc(Cl)cc(S(=O)(=O)O)c1O | – | – | – | inactive | inactive | inactive | -4.63 | – | inactive | inactive | inactive | inactive | inactive | inactive | inactive | – | inactive | inactive | inactive
